The panel holds about 83,000 compounds, 20% with a hit somewhere; the sample as a whole holds those more often.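 Assay: single dose, 48 h. Readout: percent growth (0 = no net growth; negative = cell death). Active: <10.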 Unmarked numbers belong to inactive results. Calls of active or inactive are those of the source.
Legend:
Assay in all cases: NCI-60 one-dose screen, 48 h (100 = growth as untreated, 0 = no growth, -100 = all killed)
Conditions in all cases: 10 µM
NCI-H23 lung = test system: NCI-H23 lung
NCI-H522 lung = test system: NCI-H522 lung
MDA-MB-231 breast = test system: MDA-MB-231 breast
M14 melanoma = test system: M14 melanoma
SK-MEL-5 melanoma = test system: SK-MEL-5 melanoma
LOX IMVI melanoma = test system: LOX IMVI melanoma
CCRF-CEM leukemia = test system: CCRF-CEM leukemia
MOLT-4 leukemia = test system: MOLT-4 leukemia
SR leukemia = test system: SR leukemia
OVCAR-8 ovarian = test system: OVCAR-8 ovarian
OVCAR-5 ovarian = test system: OVCAR-5 ovarian
OVCAR-4 ovarian = test system: OVCAR-4 ovarian
SK-OV-3 ovarian = test system: SK-OV-3 ovarian
IGROV1 ovarian = test system: IGROV1 ovarian
HS 578T breast = test system: HS 578T breast
NCI/ADR-RES ovarian = test system: NCI/ADR-RES ovarian
T-47D breast = test system: T-47D breast
SW-620 colon = test system: SW-620 colon
MCF7 breast = test system: MCF7 breast
HCT-116 colon = test system: HCT-116 colon

Structure (SMILES)	growth (NCI-H23 lung)	growth (NCI-H522 lung)	growth (MDA-MB-231 breast)	growth (M14 melanoma)	growth (SK-MEL-5 melanoma)	growth (LOX IMVI melanoma)	growth (CCRF-CEM leukemia)	growth (MOLT-4 leukemia)	growth (SR leukemia)	growth (OVCAR-8 ovarian)	growth (OVCAR-5 ovarian)	growth (OVCAR-4 ovarian)	growth (SK-OV-3 ovarian)	growth (IGROV1 ovarian)	growth (HS 578T breast)	growth (NCI/ADR-RES ovarian)	growth (T-47D breast)	growth (SW-620 colon)	growth (MCF7 breast)	growth (HCT-116 colon)
CC1=C2C(=C[C@@](C)(COC(=O)c3ccc(S(=O)(=O)F)cc3)[C@@H]2O)C(=O)[C@](C)(O)C12CC2	-32.2% (active)	-64.5% (active)	-16.3% (active)	-85% (active)	-82.5% (active)	-40.2% (active)	9.59% (active)	10.2%	-0.78% (active)	-31.1% (active)	-12.4% (active)	-33.5% (active)	-24.7% (active)	-13.9% (active)	-16% (active)	-3.75% (active)	0.908% (active)	-20.5% (active)	1.68% (active)	-4.41% (active)
CC1=C[C@H]2O[C@@H]3C[C@H]4OC(=O)/C=C\C=C\[C@H]([C@@H](C)O)OCC[C@@H](C)[C@H](O)C(=O)OC[C@@]2(CC1)[C@]4(C)[C@]31CO1	-36.6% (active)	-43.4% (active)	-25.2% (active)	-76% (active)	-90.2% (active)	-79% (active)	-7.82% (active)	-19.2% (active)	-10.5% (active)	-12.8% (active)	-16.8% (active)	-19% (active)	-18.6% (active)	-13.4% (active)	-6.56% (active)	-24.9% (active)	-19% (active)	0.381% (active)	-7.85% (active)	-27.7% (active)
COc1cc(OC)c(S(=O)(=O)N(CCCl)CCCl)cc1C(=O)/C=C/c1ccc(Cl)cc1	–	83.5%	67.1%	68.4%	87.1%	–	16.4%	58.8%	10.1%	59.8%	107%	83.4%	79%	76.3%	78.6%	52.3%	74.4%	48.7%	15.8%	49.2%
